According to PubChem BioAssay:

test system: not listed separately; test: RPMI8226 myeloma cell viability, profiling panel, resazurin fluorescence, basal, 24 h, PK04 Diversity Set (AID 1180); settings: higher = more signal;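 further: RPMI8826 multiple myeloma cell line at 5000 cells per well; test concentration not given here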

Structure (SMILES) | z-score
CC1=C([C@H](O)CCc2ccccc2)[C@H](CO)n2c(=O)n(-c3ccccc3)c(=O)n2C1 | 0.12
CC(C)(C)N1CC=CC23O[C@@H]4C=CCCOC(=O)C4[C@H]2C(=O)N(CCCCCCO)[C@@H]3C1=O (stereo partly specified) | 0.382
CCCCCC1=C2CNC(CC(C)C)(C(=O)OC)C=C2C(C)C1=O (stereo unspecified) | -0.927
O=C1C=C(c2ccccc2)C(=O)C2=C1CC([C@H]1Oc3ccccc3S(=O)(=O)N3CCC[C@@H]13)=CC2 | -4.88
O=C1C[C@@](C(=O)O)(c2ccc([N+](=O)[O-])cc2)[C@@H](c2ccc(CO)cc2)N1C1CCCCC1 | 0.0311
CO[C@H]1O[C@H](CO)[C@@H](OC(=O)Nc2ccccc2-c2ccccc2)[C@H](OC(=O)Nc2ccccc2)[C@H]1OC(=O)Nc1ccccc1 | -2.06
O=C1c2ccccc2[C@@]2(Cc3ccccc3N(Cc3ccccc3)C2=O)[C@H](c2ccc(CO)cc2)N1Cc1ccccc1Cl | 0.694
CCCNC(=O)[C@@]1(c2ccc([N+](=O)[O-])cc2)CC(=O)N(C(C)C)[C@@H]1c1ccc(CO)cc1 | 0.123
[N-]=[N+]=Nc1ccccc1C[C@@]1(C(=O)NCC(O)CO)N=C(c2ccc(OCCCO)cc2)O[C@@H]1c1ccccc1 (stereo partly specified) | 0.0762
CC(C)C[C@@H]1NC(=O)[C@@H]2C[C@H](C(=O)NCCCCCCNC(=O)CS)[C@H](c3cccc(OCCO)c3)N2C1=O | -0.458
CC(=O)NCCCC[C@@H]1NC(=O)[C@H]2C[C@@H](C(=O)NCCCCCCNC(=O)CS)[C@@H](c3cccc(OCCO)c3)N2C1=O | -0.737
O=C1[C@@H]2[C@@H](CC(COc3ccccc3)=C([C@H](O)CCc3ccccc3)[C@@H]2CO)C(=O)N1Cc1ccccc1 | -0.664
O=C(NCC(O)CO)[C@@]1(CCS(=O)(=O)c2ccccc2)N=C(c2ccc(OCCCO)cc2)O[C@H]1c1ccccc1 (stereo partly specified) | -0.195
CN(C)c1ccc(C(O)C2C=CC3C(=O)N(Cc4ccccc4)C(=O)C3N2n2cnnc2)cc1 (stereo unspecified) | -0.268
COCCOC(=O)N1C(=O)[C@@]2(c3cc(C#CCC(C(=O)OC)C(=O)OC)ccc31)[C@H](C(=O)Nc1nc3ccccc3s1)[C@H]1C(=O)O[C@H](c3ccccc3)[C@H](c3ccccc3)N1[C@@H]2c1ccc(OCCO)cc1 | -0.177

target: E3 ubiquitin-protein ligase XIAP (Homo sapiens) (UniProt P98170); test: XIAP binders, primary screen, biophysical, small-molecule microarray, fluorescence 635 nm (AID 1181); settings: small-molecule microarray binding, higher = more signal;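 further: score merges 667 nm emission and signal to noise over triplicate slides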
Sequence (P98170 whole entry, looked up): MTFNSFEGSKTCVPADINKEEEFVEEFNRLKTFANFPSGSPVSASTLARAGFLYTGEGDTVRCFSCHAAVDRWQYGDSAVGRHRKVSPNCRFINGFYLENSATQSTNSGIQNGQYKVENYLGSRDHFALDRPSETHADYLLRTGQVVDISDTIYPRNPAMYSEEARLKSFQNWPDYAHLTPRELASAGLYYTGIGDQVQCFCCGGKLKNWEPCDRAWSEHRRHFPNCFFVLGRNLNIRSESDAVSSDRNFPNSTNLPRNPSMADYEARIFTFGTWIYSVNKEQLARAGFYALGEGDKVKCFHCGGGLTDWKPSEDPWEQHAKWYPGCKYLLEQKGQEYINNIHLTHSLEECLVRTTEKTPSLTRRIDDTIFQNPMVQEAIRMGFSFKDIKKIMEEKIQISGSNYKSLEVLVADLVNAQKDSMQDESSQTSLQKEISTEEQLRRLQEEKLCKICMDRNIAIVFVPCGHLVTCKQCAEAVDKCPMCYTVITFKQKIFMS

Structure (SMILES) | composite z-score
CCCC[C@H]1OB(O)C[C@H]2C1=C(COc1ccccc1)C[C@H]1C(=O)C=CC(=O)[C@H]12 | 0.0264
COCCOC(=O)N1C(=O)[C@@]2(c3ccccc31)[C@H](C(=O)N1CCN(c3ncccn3)CC1)[C@H]1C(=O)O[C@H](c3ccccc3)[C@H](c3ccccc3)N1[C@@H]2c1ccccc1OCCO | -0.0095
COC(=O)[C@@]1(Cc2ccccc2)[C@H]2c3cc(C(=O)N(C)C)n(CCO)c3C[C@H]2CN1C(=O)c1ccccc1 | -0.0152
[N-]=[N+]=Nc1ccccc1[C@@H]1OC(c2ccc(OCCCO)cc2)=N[C@]1(Cc1ccccc1)C(=O)NCCN1CCOCC1 | -0.0663
COc1cc(C(O)C2C=CC3C(=O)N(c4ccccc4)C(=O)C3N2Nc2ccccc2)cc(OC)c1OC (stereo unspecified) | 0.0845
C=CCC(OC(C)=O)[C@@H]1[C@@H](N(Cc2ccc(-c3ccccc3)cc2)C(=O)c2cccc3ccccc23)c2cc(OCCCO)ccc2N1C(=O)Cc1ccc(OC)cc1 (stereo partly specified) | -0.264
Cc1ccc(N2C(=O)c3ccccc3[C@](C)(C(=O)NCCCN(C)C)[C@@H]2c2ccc(CO)cc2)nc1 | -0.158
CCOC(=O)C[C@H]1[C@H](OC(=O)Cc2ccc3c(c2)OCO3)[C@@H](NC(=O)Cc2ccc(OC)cc2)c2cc(OCCCO)ccc2N1C(=O)Cc1ccc(OC)cc1 | -0.207
O=C1N(CCS(=O)(=O)c2ccccc2)c2ccccc2C[C@]12N=C(c1ccc(OCCCO)cc1)O[C@@H]2c1ccccc1 | 0.311
C=CCOC(=O)[C@@H]1[C@H]2C(=O)O[C@H](c3ccccc3)[C@H](c3ccccc3)N2[C@H](c2ccc(OCCOC(=O)[C@H]3C[C@H]4C(=O)N5CCC[C@H]5C(=O)N4[C@H]3c3cccc(OCCO)c3)cc2)[C@@]12C(=O)Nc1ccc(I)cc12 | 0.0003
COc1ccc([Si](C)(C)[C@H]2[C@H](CC(=O)N3Cc4ccccc4C[C@H]3CO)O[C@@]3(C(=O)N(c4ccccc4)c4ccccc43)[C@@H]2C)cc1 | -0.209
CCN(CC)c1ccc(N2CC=CC34O[C@@H]5C=CCCOC(=O)C5[C@H]3C(=O)N(C(C)CO)[C@@H]4C2=O)cc1 (stereo partly specified) | 0.741
COCCOC(=O)N1C(=O)[C@@]2(c3cc(C#CC4(O)CCCCCC4)ccc31)[C@H](c1ccc(O)cc1)N1[C@H](c3ccccc3)[C@H](c3ccccc3)OC(=O)[C@H]1[C@@H]2C(=O)N1CCCCCCC1 | -0.0351
COC(=O)[C@@]1(Cc2ccc(F)cc2)[C@H]2c3cc(C(=O)N(C)C)n(C)c3C[C@H]2CN1C(=O)c1ccccc1 | 0.147
O=C(NC1CC1)[C@@H]1c2ccccc2C(=O)N(Cc2cc(C(F)(F)F)cc(C(F)(F)F)c2)[C@H]1c1ccc(CO)cc1 | -0.0448
COc1ccc(C(O)C2C=CC3C(=O)NC(=O)C3N2Nc2ccc(Cl)cc2Cl)c2ccccc12 (stereo unspecified) | -0.0118
O=C(NCCN1CCOCC1)[C@@H]1c2ccccc2C(=O)N(Cc2ccccc2C(F)(F)F)[C@H]1c1ccc(CO)cc1 | 0.0487
CN(C)CCCCNC(=O)[C@H]1C[C@H]2C(=O)N3CCC[C@H]3C(=O)N2[C@H]1c1cccc(OCCO)c1 | 0.906

Structure (SMILES) | composite z-score
COc1ccc(CCNC(=O)[C@@H]2c3ccccc3C(=O)N(Cc3ccccc3OC)[C@H]2c2ccc(CO)cc2)cc1 | -0.309
CC(C)OC(=O)CC(=O)CC(O)c1cccc([N+](=O)[O-])c1 (stereo unspecified) | 0.15
CCOC(=O)C[C@H]1[C@H](OC(=O)c2cc3ccccc3oc2=O)[C@@H](NC(=O)CC(C)C)c2cc(OCCCO)ccc2N1C(=O)Cc1ccc(OC)cc1 | -0.284
CC1=C([C@H](O)CCc2ccccc2)[C@H](CO)n2c(=O)n(-c3ccccc3)c(=O)n2C1 | -0.237
CC(C)(C)N1CC=CC23O[C@@H]4C=CCCOC(=O)C4[C@H]2C(=O)N(CCCCCCO)[C@@H]3C1=O (stereo partly specified) | 0.189
CCCCCC1=C2CNC(CC(C)C)(C(=O)OC)C=C2C(C)C1=O (stereo unspecified) | 0.0907
O=C1C=C(c2ccccc2)C(=O)C2=C1CC([C@H]1Oc3ccccc3S(=O)(=O)N3CCC[C@@H]13)=CC2 | -0.127
O=C1C[C@@](C(=O)O)(c2ccc([N+](=O)[O-])cc2)[C@@H](c2ccc(CO)cc2)N1C1CCCCC1 | -0.193
CO[C@H]1O[C@H](CO)[C@@H](OC(=O)Nc2ccccc2-c2ccccc2)[C@H](OC(=O)Nc2ccccc2)[C@H]1OC(=O)Nc1ccccc1 | 0.0479
O=C1c2ccccc2[C@@]2(Cc3ccccc3N(Cc3ccccc3)C2=O)[C@H](c2ccc(CO)cc2)N1Cc1ccccc1Cl | 0.147
CCCNC(=O)[C@@]1(c2ccc([N+](=O)[O-])cc2)CC(=O)N(C(C)C)[C@@H]1c1ccc(CO)cc1 | 0.0692
[N-]=[N+]=Nc1ccccc1C[C@@]1(C(=O)NCC(O)CO)N=C(c2ccc(OCCCO)cc2)O[C@@H]1c1ccccc1 (stereo partly specified) | 0.0049
CC(C)C[C@@H]1NC(=O)[C@@H]2C[C@H](C(=O)NCCCCCCNC(=O)CS)[C@H](c3cccc(OCCO)c3)N2C1=O | -0.122
CC(=O)NCCCC[C@@H]1NC(=O)[C@H]2C[C@@H](C(=O)NCCCCCCNC(=O)CS)[C@@H](c3cccc(OCCO)c3)N2C1=O | 0.0593
O=C1[C@@H]2[C@@H](CC(COc3ccccc3)=C([C@H](O)CCc3ccccc3)[C@@H]2CO)C(=O)N1Cc1ccccc1 | 0.15
O=C(NCC(O)CO)[C@@]1(CCS(=O)(=O)c2ccccc2)N=C(c2ccc(OCCCO)cc2)O[C@H]1c1ccccc1 (stereo partly specified) | 0.0341
CN(C)c1ccc(C(O)C2C=CC3C(=O)N(Cc4ccccc4)C(=O)C3N2n2cnnc2)cc1 (stereo unspecified) | 0.0968
COCCOC(=O)N1C(=O)[C@@]2(c3cc(C#CCC(C(=O)OC)C(=O)OC)ccc31)[C@H](C(=O)Nc1nc3ccccc3s1)[C@H]1C(=O)O[C@H](c3ccccc3)[C@H](c3ccccc3)N1[C@@H]2c1ccc(OCCO)cc1 | 0.214
